Assay outcomes as filed in PubChem.
IMPase inh: qHTS Assay for Identifying the Cell-Membrane Permeable IMPase Inhibitors; CHO-M1 cells, IP1 accumulation, HTRF TR-FRET ratio; inhibition (IP1 accumulation), % at 46.1 µM; 120,000 tested, under 10 active; AID 901, 2007; active = well fitted curve in the direction sought with a large enough effect in the signal ratio, not every such curve was filed as active; inconclusive = small, poorly fitted or top-dose-only effect, or a change in a side signal; inactive = no such curve, though single readings can be large or run the other way; the % refers to the signal ratio;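 also: cells stimulated with carbachol in lithium chloride buffer; higher means more IMPase inhibition seen as more IP1 and lower FRET ratio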
Target sequence (P97697 whole entry, looked up): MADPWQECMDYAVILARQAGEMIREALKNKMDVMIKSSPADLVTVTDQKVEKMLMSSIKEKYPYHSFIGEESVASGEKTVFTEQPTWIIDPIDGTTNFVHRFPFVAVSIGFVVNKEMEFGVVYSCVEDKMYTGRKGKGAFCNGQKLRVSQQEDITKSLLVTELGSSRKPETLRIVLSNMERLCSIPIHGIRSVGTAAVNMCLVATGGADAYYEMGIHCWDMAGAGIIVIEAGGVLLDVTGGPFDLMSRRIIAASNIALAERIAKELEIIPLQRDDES
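The IP-One HTRF competitive assay in carbachol-stimulated CHO-M1 cells quantifies cellular IP1. Compounds spanned up to 46 uM final, and activity is expressed as AC50 from concentration-response fits of the ratio and donor data.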
PNC assembly inh: High Content Assay for Compounds that inhibit the Assembly of the Perinucleolar Compartment; PC3M PTB-GFP, PNC prevalence imaging, 16 h; hits give low values; activity change (PNC), negative = inhibition, % at 10 µM; hit rate 3.1% among 140,000;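 active = readout at or below -70, meaning at least 70% loss of cells showing the perinucleolar compartment, a nuclear body marking cancer cells; inconclusive = readout between -30 and a set limit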
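Compounds are pinned in duplicate onto adhered PC3M cells stably expressing GFP-tagged PTB and incubated 16 h at 37 C. Cells are then fixed, nuclei stained with Hoechst, and PNC-positive cells counted.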
ALDH1A1 inh: qHTS Assay for Inhibitors of Aldehyde Dehydrogenase 1 (ALDH1A1); Aldehyde dehydrogenase 1A1 (Homo sapiens), P00352; Purified ALDH1A1, NADH fluorescence, propionaldehyde substrate; Potency, µM (titrated, usually from 75.3 µM), usual class: inhibitors; hit rate 7.3% among 220,000; AID 1030, 2008
IMPase Li inh: qHTS Assay for Identifying the Cell-Membrane Permeable IMPase Inhibitors: Potentiation with Lithium | CHO-M1 cells, IP1 TR-FRET (IP-One), carbachol + lithium | Potency, µM (top dose mostly 59.4 µM), most hits filed as inhibitors | hit rate 0.35% among 210,000 | AID 1457, 2008; active = well fitted curve in the direction sought with a large enough effect; inconclusive = small, poorly fitted or top-dose-only effect, or another doubt; inactive = no such curve, though single readings can be large; an effect the other way counts as inactive or inconclusive;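 also: IP1 builds up when IMPase is blocked and the TR-FRET signal falls; nearly all actives have a fitted effect of over 50% in size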
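Readout is a homogeneous TR-FRET IP1 immunoassay (Ex 320, Em 665 and 620), where raised cytosolic IP1 lowers signal. Cells were CHO-M1 treated 30 min at 37C with test compounds plus a little lithium; AC50 values came from Hill-equation fitting.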
HPGD block: qHTS Assay for Inhibitors of HPGD (15-Hydroxyprostaglandin Dehydrogenase) | purified HPGD, NADH fluorescence kinetic, PGE2 substrate | hit rate 4.3% among 150,000 | AID 894, 2007 | 15-hydroxyprostaglandin dehydrogenase [NAD(+)] (Homo sapiens), P15428 | Potency, µM, hits mostly inhibitors
Target sequence (P15428 whole entry, looked up): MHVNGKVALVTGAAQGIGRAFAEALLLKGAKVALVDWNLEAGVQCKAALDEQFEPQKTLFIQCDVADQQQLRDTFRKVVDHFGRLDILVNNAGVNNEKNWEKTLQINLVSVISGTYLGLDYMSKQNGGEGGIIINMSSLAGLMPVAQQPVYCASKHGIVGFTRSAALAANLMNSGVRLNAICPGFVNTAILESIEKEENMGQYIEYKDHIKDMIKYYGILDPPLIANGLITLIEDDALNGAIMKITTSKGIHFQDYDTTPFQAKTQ
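NADH formation kinetics: reaction with 30 uM PGE2 and 1 mM NAD+ (final), 20 nM enzyme, Tris-HCl pH 8 with Tween 20, after 15 min compound preincubation at room temperature. Fluorescence change, last versus first of five reads.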
ALOX12 inhib: qHTS Assay for Inhibitors of 12-hLO (12-human lipoxygenase) | Polyunsaturated fatty acid lipoxygenase ALOX12 (Homo sapiens), P18054 | purified 12-hLO, xylenol orange hydroperoxide absorbance | Potency, µM (highest dose often 57.1 µM), hits mostly inhibitors | hit rate 0.12% among 150,000 | AID 1452, 2008; active = well fitted curve in the direction sought with a large enough effect; inconclusive = small, poorly fitted or top-dose-only effect, or another doubt; inactive = no such curve, though single readings can be large; an effect the other way counts as inactive or inconclusive; also: nearly all actives have a fitted effect of over 55% in size
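Hydroperoxide output read as Fe(III)-xylenol orange absorbance, 573-to-405 nm ratio, after 30 min reaction with 40 uM arachidonic acid. Enzyme: 150 nM purified human 12hLO, 15 min compound preincubation; 25 mM Hepes pH 7.0, room temperature.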
Large screens that a line does not name were inactive. Only some compounds are listed: those with a hit (about 11% of all), similar ones and a draw of the others. Unless noted, calls follow the shape of the dose curve; as a rule, active = well fitted inhibition curve with a large enough effect (not every such curve was filed as active); inconclusive = small, poorly fitted or top-dose-only effect, or another doubt; inactive = no such curve, though single readings can be large or run the other way.

CNC(=S)NNC(=O)c1ccccc1F	ALDH1A1 inh inconclusive (no result: IMPase inh, PNC assembly inh, HPGD block, ALOX12 inhib)
COc1ccc(-c2nc(C#N)c(N3CCN(c4cccc(Cl)c4)CC3)o2)cc1OC	ALDH1A1 inh inconclusive, HPGD block inconclusive
C/C(=N\NC(=O)c1ccn(C)n1)c1ccc(NC(=O)C2CCCC2)cc1	PNC assembly inh inconclusive, HPGD block 14µM (no result: IMPase inh)
OC[C@@H](O)[C@@H](O)[C@@H](O)[C@@H](O)c1nc2ccc(Cl)cc2[nH]1	none (no result: IMPase inh, PNC assembly inh)
Cc1cc(C)c(C(=O)COC(=O)c2ccc([N+](=O)[O-])o2)cc1C	ALDH1A1 inh 2µM (no result: IMPase inh, PNC assembly inh, HPGD block, ALOX12 inhib)
COc1ccc(Oc2ncc3ncc(=O)n(Cc4cccc(OC)c4)c3n2)cc1	HPGD block 18µM (no result: IMPase inh, PNC assembly inh)
COC(=O)c1ccc(Cn2nnc3sc4c(c3c2=O)CCC(C)C4)cc1 (stereo not drawn)	none (no result: PNC assembly inh, ALDH1A1 inh, IMPase Li inh, HPGD block, ALOX12 inhib)
COC(=O)[C@@H]1C[C@H]1[C@@H](NC(=O)c1cnccn1)c1ccccc1	none (no result: IMPase inh, PNC assembly inh)
COc1cccc(NC(=O)CSc2ncnc3c2oc2ccccc23)c1	IMPase inh inconclusive, IMPase Li inh 11µM
CN(C)c1ccc(-c2cc(NCc3ccccc3)ncn2)cc1	ALDH1A1 inh inconclusive, HPGD block inconclusive (no result: IMPase inh, PNC assembly inh)
CC1(C)CC(=O)C=C(NNC(=O)C2CCCCC2)C1	PNC assembly inh inconclusive, ALDH1A1 inh 13µM
Cn1c(C(=O)Nc2ccc3c(c2)OCCO3)cc2c(=O)n(C)c3ccccc3c21	ALDH1A1 inh 25µM, HPGD block inconclusive
O=C(c1ccco1)N1CCC2(CC1)CN(C(c1ccccc1)c1ccccc1)C2	none (no result: IMPase inh, PNC assembly inh)
COc1ccc(CC2CCOC2=O)cc1 (stereo not drawn)	PNC assembly inh -127
CC(C)C12CN3CC(C(C)C)(CN(C1)C3c1ccc3c(c1)OCO3)C2=O (stereo not drawn)	ALDH1A1 inh 7.94µM
CC(C)(C)c1ccc(C(=O)NC(=S)Nc2sc3c(c2C#N)CCC3)cc1	HPGD block inconclusive
[N-]=[N+]=NC[C@@H]1O[C@@H](n2cnc3c(N)ncnc32)[C@@H]2O[C@@H]21	none (no result: IMPase inh, PNC assembly inh)
CCC(C)(C)n1nnnc1C(c1ccncc1)N1CCC(C)CC1 (stereo not drawn)	PNC assembly inh -118.9
CCCCCCS(=O)[C@H]1CS(=O)(=O)C[C@@H]1S(=O)CCCCCC (stereo partly drawn)	ALDH1A1 inh inconclusive, HPGD block 12.6µM
CN(C)c1nc(Nc2ccc(Cl)cc2)nc(OCC#N)n1	PNC assembly inh inconclusive
Cc1ccc(NC(=O)Cn2cccc2)cc1C	HPGD block inconclusive
Cc1ccc(S(=O)(=O)N2CCN(c3ccc([N+](=O)[O-])c(NCCN4CCOCC4)c3)CC2)cc1	PNC assembly inh -83
COc1cccc(N2CCN(C3CC(=O)N(c4ccc(F)c(Cl)c4)C3=O)CC2)c1 (stereo not drawn)	ALDH1A1 inh 3.5µM
c1ccc2c(COn3nnc4ccccc43)cccc2c1	HPGD block inconclusive
NNC(=O)Cc1cccnc1	none (no result: IMPase inh, PNC assembly inh)
S=C(Nc1ccc(Cl)cc1)Nc1ccc2cn[nH]c2c1	ALDH1A1 inh 25.1µM (no result: IMPase inh, PNC assembly inh, HPGD block, ALOX12 inhib)
Cc1ccccc1-c1cc(NCCN2CCOCC2)ncn1	none (no result: IMPase inh, PNC assembly inh, HPGD block, ALOX12 inhib)
CCN1CCC(=NNC(=O)c2ccco2)CC1	ALDH1A1 inh inconclusive
COC(=O)N1CCC2(CCCN(C(=O)Nc3ccc(OC)cc3)C2)CC1	none (no result: IMPase inh, PNC assembly inh)
CCOc1ccc(C(=O)Nc2nnc(NC(=S)Nc3ccccc3)s2)cc1	ALDH1A1 inh 7.1µM (no result: IMPase inh, PNC assembly inh, HPGD block, ALOX12 inhib)
COCC(=O)N1CCC2(CC1)CN(C(c1ccccc1)c1ccccc1)C2	none (no result: IMPase inh, PNC assembly inh)
COc1ccccc1-n1c(SCC(=O)NCc2ccc3c(c2)OCO3)nc2cc([N+](=O)[O-])ccc21	ALDH1A1 inh 1.1µM (no result: IMPase inh)
CCN(C(=O)c1ccc(C(=O)N(CC)c2ccccc2C)cc1)c1ccccc1C	none (no result: PNC assembly inh, ALDH1A1 inh, IMPase Li inh, HPGD block, ALOX12 inhib)
